From PubChem BioAssay (NCATS)
Inconclusive results are not listed. Unmarked numbers belong to inactive results. The source made the active and inactive calls. The call rests on the fitted dose curve; in most records, active means well fitted cell-killing curve with a large enough effect; inconclusive means small, poorly fitted or top-dose-only effect, or effect the other way; inactive means no such curve, though single readings can be large or run the other way. Starred links: 1 amine or outer side, 2 acyl side, 3 side chain; linkers in the order of their positions; H or OH if unused. Positions of bridges follow the written chain, without caps; N, C: chain ends. Non-standard residues stand in square brackets, D forms with d. Residues, ends and D or L forms follow the SMILES beside them. Chains are numbered I, II in the order given. Actinocin(9to1) = Cc1c2oc3c(C)ccc(C(=O)[*:1])c3nc-2c(C(=O)[*:2])c(N)c1=O; NMeV = CN[CH](C(=O)O)C(C)C; Sar = CNCC(=O)O

assay: Quantitative High-Throughput drug screen in 47 multiple myeloma cell lines against the NCATS MIPE library collection: UTMC2_PLB cell viability assay (AID 1919868); details: CellTiter-Glo ATP luminescence, 48 h; viability (% of DMSO control): at 45.8 µM (top of the series); further: nearly all actives have a fitted effect of over 55% in size
In short: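 500 cells/well; MIPE 4.0 drugs pin-transferred; 48 h, 37C, 5% CO2. CellTiter-Glo, 5 min RT, luminescence. Controls: DMSO 100%, media 0%.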
Potency means the concentration at half of the fitted maximal effect.

| Structure (SMILES) | Potency | viability (% of DMSO control) [%] |
| --- | --- | --- |
| CCS(=O)(=O)Nc1ccc2[nH]c(O)c(C(=Nc3ccc(CN4CCCCC4)cc3)c3ccccc3)c2c1 | 93.5 nM (active) |  |
| CCN(CC)CCNC(=O)c1c(C)[nH]c(C=C2C(=O)Nc3ccc(F)cc32)c1C | 540 nM (active) |  |
| O=C1NC(=O)[C@@H](c2cn3c4c(cccc24)CCC3)[C@H]1c1c[nH]c2ccccc12 | 332 nM (active) |  |
| COC1=C2C[C@@H](C)C[C@H](OC)[C@@H](O)[C@@H](C)C=C(C)[C@H](OC(N)=O)[C@@H](OC)C=CC=C(C)C(=O)NC(=CC1=O)C2=O | 209 nM (active) |  |
| NC(=NCCCCCCN=C(N)N=C(N)Nc1ccc(Cl)cc1)N=C(N)Nc1ccc(Cl)cc1 | 5260 nM (active) |  |
| Nc1nc(N)c2nc(-c3cccc(O)c3)c(-c3cccc(O)c3)nc2n1 | 3720 nM (active) |  |
| CC(C)C[C@H](NC(=O)[C@@H](NC(=O)c1cccc(-c2ccccc2)n1)[C@@H](C)O)B(O)O | 166 nM (active) |  |
| C#C[C@]1(O)CC[C@@H]2[C@@H]3CCC4=CC(=O)CC[C@@H]4[C@H]3CC[C@@]21CC |  | 153 |
| CC(=O)O[C@@]12CO[C@H]1C[C@H](O)[C@@]1(C)C(=O)[C@H](O)C3=C(C)[C@@H](OC(=O)C(O)[C@@H](NC(=O)OC(C)(C)C)c4ccccc4)C[C@@](O)([C@@H](OC(=O)c4ccccc4)[C@@H]21)C3(C)C (some centres undefined) |  | 70.7 |
| C[C@H](NCc1ccc(OCc2cccc(F)c2)cc1)C(N)=O | 1180 nM (active) |  |
| C[C@@]12C(=O)OC(=O)[C@@]1(C)C1CCC2O1 | 46.9 nM (active) |  |
| Cc1c2oc3c(C)ccc(C(=O)NC4C(=O)NC(C(C)C)C(=O)N5CCCC5C(=O)N(C)CC(=O)N(C)C(C(C)C)C(=O)OC4C)c3nc-2c(C(=O)NC2C(=O)NC(C(C)C)C(=O)N3CCCC3C(=O)N(C)CC(=O)N(C)C(C(C)C)C(=O)OC2C)c(N)c1=O (centres undefined) (I: TVP[Sar][NMeV] / II: TVP[Sar][NMeV]; ester I:1-I:C, II:1-II:C; linker I:N-II:N via Actinocin(9to1); configuration not given here) |  | 1.86 |
| CC(C=CC(=O)NO)=C[C@@H](C)C(=O)c1ccc(N(C)C)cc1 | 235 nM (active) |  |
| c1ccc(CNc2nc(NCc3ccccc3)c3ccccc3n2)cc1 | 10500 nM (active) |  |
| COc1cccc2c1C(=O)c1c(O)c3c(c(O)c1C2=O)C[C@@](O)(C(=O)CO)C[C@H]3O[C@H]1C[C@H](N)[C@H](O)[C@H](C)O1 | 118 nM (active) |  |
| CCC(C(=O)O)C1CCC(C)C(C(C)C(O)C(C)C(=O)C(CC)C2OC3(C=CC(O)[C@@]4(CC[C@](C)(C5CC[C@@](O)(CC)C(C)O5)O4)O3)C(C)CC2C)O1 (some centres undefined) | 1320 nM (active) |  |
| CCC(C=C[C@@H]1OC(=O)C=C[C@H]1C)=C[C@H](C)CC=CC(C)=C[C@@H](C)C(=O)[C@@H](C)[C@H](O)[C@@H](C)CC(C)=CC(=O)O | 17.5 nM (active) |  |
| CC(C)C[C@H](NC(=O)CNC(=O)c1cc(Cl)ccc1Cl)B1OC(=O)CC(CC(=O)O)(C(=O)O)O1 (some centres undefined) | 526 nM (active) |  |
| COc1cc2c(cc1OC)[C@@H]1C(=O)c3ccc4c(c3O[C@@H]1CO2)C=CC(C)(C)O4 | 418 nM (active) |  |
